# PLC-beta3 inh: human PLC-beta3 inhibitors, primary screen, biochemical, fluorescence; 1-phosphatidylinositol 4,5-bisphosphate phosphodiesterase beta-3 (Homo sapiens), Q01970; Purified PLC-beta3, fluorogenic substrate; inhibition, % at 12.2 µM; 0.18% of 370,000 active; AID 720704, 2013;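 further: 0% = median of compound wells on plate and 100% = full blocker control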
# ADAM17 inh: ADAM17 inhibitors, primary screen, biochemical, QFRET | Disintegrin and metalloproteinase domain-containing protein 17 (Homo sapiens), P78536 | recombinant ADAM17, EDANS/DABCYL FRET peptide cleavage | inhibition, % at 6.95 µM | 0.83% of 370,000 active | AID 720648, 2013;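 active means inhibition above the mean of compounds lying between control limits plus 3 SD, set per campaign, cut at about 8.5% in these data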;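 further: 0% = DMSO-only wells as the low control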
# PLCg1 inh: PLC-gamma1 enzyme inhibitors, primary screen, biochemical, fluorescence, purified enzyme; 1-phosphatidylinositol 4,5-bisphosphate phosphodiesterase gamma-1 (Homo sapiens), P19174; fluorogenic substrate; inhibition, % at 12.2 µM; 0.84% of 370,000 active; in the data active means inhibition above about 9.5%
# ADAM10 inh: human ADAM10 inhibitors, primary screen, biochemical, QFRET, HTS; Disintegrin and metalloproteinase domain-containing protein 10 (Homo sapiens), O14672; recombinant ADAM10, EDANS/DABCYL FRET peptide cleavage, 3 h; inhibition, % at 7 µM; 0.62% of 370,000 active; AID 720582, 2013;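 active means inhibition above a per-campaign cutoff equal to the mean of compounds falling between control-based bounds plus 3 SD, cut at about 20% in these data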;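 further: 0% = DMSO wells while the 100% control is not disclosed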
# KLK7 zymogen act: proKLK7 zymogen activators, primary screen, biochemical, fluorescence intensity | Kallikrein-7 (Homo sapiens), P49862 | purified proKLK7, EDANS-DABCYL substrate fluorescence; 100% is mature enzyme control, 0% vehicle | activation, % at 7 µM | 0.9% of 370,000 active | AID 652039, 2013;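 active means activation above the mean of all tested compounds plus 3 SD, computed per campaign excluding outliers beyond control limits, cut at about 13% in these data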
# ADAM10 confirm: human ADAM10 inhibitors, confirmation, biochemical, QFRET, triplicate. shares compounds with ADAM10 inh. ADAM10 QFRET peptide cleavage, EDANS fluorescence. inhibition, % at 6.95 µM. 1% of 2,100 active;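 active means inhibition above about 20% chosen separately for each screening run, limit read from the data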;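 further: 0% = DMSO wells and 100% = marimastat wells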
# ADAM17 counter: ADAM17 inhibitors, counter-screen for ADAM10 exosite inhibitor project, biochemical, QFRET, high throughput; shares compounds with ADAM10 inh; ADAM17 QFRET peptide cleavage, EDANS fluorescence; inhibition, % at 6.95 µM; 0.5% of 2,100 active; AID 743214, 2013;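 active means mean triplicate inhibition above the solvent-only control wells' mean plus 3 SD, cut at about 12% in these data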;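 further: 0% = DMSO wells and 100% = marimastat wells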
# ADAM10 counter: ADAM10 inhibitors, counter-screen for ADAM17 exosite inhibitor project, biochemical, FRET, human ADAM10; shares compounds with ADAM17 inh; recombinant ADAM10, EDANS/DABCYL FRET peptide cleavage, 3 h; inhibition, % at 6.95 µM; 47% of 2,900 active; AID 743256, 2014;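 active means mean inhibition over the triplicate runs exceeds the activity threshold set in the earlier primary screen, cut at about 20% in these data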;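 further: 0% = DMSO wells and 100% = marimastat wells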
# ADAM17 confirm: ADAM17 inhibitors, hit retest, confirmation, biochemical, QFRET peptide cleavage. AID 743257, 2014. shares compounds with ADAM17 inh. recombinant ADAM17, EDANS/DABCYL QFRET peptide cleavage. inhibition, % at 6.95 µM. 65% of 2,900 active;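 active means mean inhibition across replicates above the hit cutoff set in the primary screen, cut at about 8.5% in these data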;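 further: 0% = DMSO wells and 100% = marimastat wells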
# PLCg1 ctr: PLC-gamma1 enzyme inhibitors, counter-screen for PLC-beta3 inhibitor project, biochemical, fluorescence | shares compounds with PLCg1 inh | purified PLC-gamma1, fluorogenic substrate | inhibition, % at 12.3 µM | 3.1% of 3,300 active; in the data active means inhibition above about 9.5%
# PLCbeta3 conf: PLC-beta3 inhibitor confirmation, biochemical, fluorescence, purified enzyme; shares compounds with PLCg1 inh; fluorogenic substrate fluorescence; inhibition, % at 12.3 µM; 1% of 3,300 active
# * marks the source's active call; other numbers are inactive results; nt = no result shown. An excerpt weighted towards active compounds, which were near 2.9% of everything screened. Unless noted, no stated cut-off is given here; in the data, active means inhibition above about 11%; inactive means the rest.
SMILES,PLC-beta3 inh,ADAM17 inh,PLCg1 inh,ADAM10 inh,KLK7 zymogen act,ADAM10 confirm,ADAM17 counter,ADAM10 counter,ADAM17 confirm,PLCg1 ctr,PLCbeta3 conf
CC(=O)Oc1ccc(C(=O)Nc2cccc(C(=O)c3ccc(C)c(C)c3)c2)cc1,9,16*,15*,32*,0,6,2,14,12*,-2,-2
C[C@H](NC(=O)c1nc[nH]c1C(=O)N[C@@H](C)C(=O)OCc1ccccc1)C(=O)OCc1ccccc1,0,-1,2,4,0,nt,nt,nt,nt,nt,nt
O=C(NC(=S)Nc1ccc(S(=O)(=O)Nc2nccs2)cc1)c1ccc(F)c(F)c1,10,11*,14*,24*,0,4,1,12,6,-5,-10
COc1ccccc1/C=C/C(=O)OCC(=O)Nc1ccc2c(c1)OCCO2,-9,-10,-1,-36,0,nt,nt,nt,nt,nt,nt
CC(O)(c1cccnc1)c1nc(-c2ccoc2)cs1 (stereo unspecified),-7,-2,1,0,0,nt,nt,nt,nt,nt,nt
COc1ccc(/C=C/C(O)=C2/C(=O)N(C)C3(C)CC2c2ccccc2O3)cc1 (stereo unspecified),-16,1,-16,2,0,nt,nt,nt,nt,nt,nt
COc1cc(/C=N/NC(=O)[C@H](Cc2c[nH]c3ccccc23)NC(=O)OCC(C)C)cc([N+](=O)[O-])c1O,8,16*,14*,32*,0,5,0,13,7,2,2
C#CCn1c(S(=O)(=O)Cc2ccc(C)cc2)nc(-c2ccccc2)c1-c1ccccc1,-2,6,10*,23*,0,8,4,nt,nt,1,-6
C=CCc1c(C)nc(-c2ccccc2)nc1N/N=C/c1ccncc1,-5,-1,1,-6,1,nt,nt,nt,nt,nt,nt
COc1ccc(C(c2nnnn2Cc2ccccc2)N2CCN(C/C=C/c3ccccc3)CC2)cc1 (stereo unspecified),1,12*,14*,24*,0,1,1,17,11*,-2,-1
O=C(COC(=O)C1CCN(C(=O)c2ccc(Cl)cc2)CC1)NC1CCS(=O)(=O)C1 (stereo unspecified),1,-1,2,0,0,nt,nt,nt,nt,nt,nt
COc1cc(C(c2c(C)[nH][nH]c2=O)c2c(C)[nH][nH]c2=O)cc([N+](=O)[O-])c1O,8,10*,15*,20*,0,5,0,3,0,3,0
O=C(Nc1cccc2ccccc12)NC1CCCc2ccccc21 (stereo unspecified),-1,-6,0,-6,-1,nt,nt,nt,nt,nt,nt

# Screening data (PubChem BioAssay)
